What all share (experiment): NCI-60 one-dose screen, 48 h (100 = growth as untreated, 0 = no growth, -100 = all killed)
What all share (settings): 10 µM unless noted

Experiment [1] relates to SK-MEL-2 melanoma.
Experiment [2] relates to EKVX NSCLC.
In experiment [3] the test system is SN12C renal.
Experiment [4] deals with UO-31 renal.
Experiment [5] concerns TK-10 renal.
The subject of experiment [6] is ACHN renal.
Experiment [7] deals with CAKI-1 renal.
Experiment [8] has as its system A498 renal.
In experiment [9] the test system is CCRF-CEM leukemia.
Experiment [10] has as its system MOLT-4 leukemia.

Each structure is given as a SMILES string. This is part of a sample that, as a whole, favours compounds with a hit. Of some 83,000 tested, about 20% had one in any assay.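 Note: values are percent growth. 100 is the growth of untreated cells, values between 100 and 0 indicate rising inhibition; between -100 and 0 indicates cell death.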 A number with no mark means an inactive call. Activity calls are given as the source filed them. The calls were made as follows: active = growth percent below 10; inactive = the rest.

In the case of `Cc1ccc(-c2cc(C(=O)N3N=C(c4ccc(N)cc4)CC3c3ccc(Cl)cc3)c3ccccc3n2)cc1` (stereo not given), the growth in experiment [1] is 2.76% (active); in experiment [2], 44.5%; in experiment [3], 48.8%; in [4], 42.9%; in experiment [5] it was 24.5%; in experiment [6] it was 51.7%. The growth in experiment [7] was 24%; in experiment [8], 0.316% (active); in experiment [9], 12.8%; in [10], 25.2%.
Regarding `CCOC(=O)Cn1c(=O)c2c3ccccc3n(C)c2n2nnc(-c3ccccc3)c12`, the growth in experiment [1] is 97.1%; in experiment [2], 85.8%; in [3] it was 81.8%; in experiment [4], 81.2%; in [5], 129%; in experiment [6] it was 91.8%. The growth in experiment [7] was 81.2%; in [8], 134%; in experiment [9] it was 68.4%; in experiment [10] it was -40.7% (active).
In the case of `CC1(C)CCC(S(=O)(=O)c2ccc3c(c2)/C(=N\O)c2cc(S(=O)(=O)N4CCN(c5ccc(F)cc5O)CC4)ccc2-3)CC1`, the growth in experiment [1] was -85.6% (active); in experiment [2] it was -53% (active); in [3] it was 19.8%; in experiment [4], -91.4% (active); in experiment [5], -82% (active); in experiment [6] it was 0.0292% (active). In addition, the growth is -76.1% (active) in experiment [7], -65.3% (active) in experiment [8], -63.4% (active) in experiment [9] and -71.9% (active) in [10].
As to `CN(C)c1ccc(/C=C/C(=O)c2ccccc2)cc1`, the growth is 93.5% in [1]; 97.9% in experiment [2]; 84.8% in experiment [3]; 67.5% in experiment [4]; 74.5% in [5]; 109% in [6]. In addition, the growth in experiment [7] was 97.1%; in [8], 74%; in [9] it was 66.1%; in experiment [10], 76.3%.
`COc1ccc(-c2cc(-c3cc(OC)c(OC)c(OC)c3)c(C#N)c(=O)n2CCCCCC(=O)NO)cc1`: the growth is 102% in experiment [1]; 91.3% in experiment [2]; 89.2% in experiment [3]; 62.4% in experiment [4]; 106% in experiment [5]; 88.3% in experiment [6]. Further, the growth in experiment [7] is 79.9%; in [8], 54%; in [9] it was 85.7%; in [10], 96.6%.
Turning to `N=C(N)c1ccc(-c2ccc(-c3ccc(Cl)cc3)o2)o1`, the growth in experiment [1] was 82.1%; in experiment [2], 68.3%; in experiment [3], -58.9% (active); in [4], 46%; in experiment [5], 72.1%; in experiment [6] it was 28.3%. In addition, the growth in experiment [7] is 54.2%; in [8], 61.3%; in [9] it was -20.3% (active); in experiment [10] it was -28.9% (active).
On to `NC(=S)N/N=C/c1cn(-c2ccccc2)nc1-c1cc2ccccc2oc1=O`, for which the growth in experiment [1] is 39.2%; in experiment [2], 75.3%; in experiment [3], 63.1%; in experiment [4], 50.7%; in [5], 77.2%; in [6] it was 77.4%. Also, the growth in experiment [7] is 44.1%; in experiment [8] it was -6.2% (active); in [9], 53.7%; in experiment [10], 33.4%.
As to `Nc1ccc([N+](=O)[O-])cc1N=C/C=C/c1ccccc1`, the growth in [1] was 43.5%; in experiment [2], 97.5%; in [3], 50.6%; in experiment [4], 43.3%; in experiment [5] it was 79.8%; in experiment [6] it was 81.7%. The growth in experiment [7] is 73.1%; in experiment [8] it was 79.3%; in [9], 18.3%; in experiment [10], 14.8%.
As to `Cc1nc2sc(C(=O)Nc3ccccc3)c(N)c2cc1C(=O)/C=C/c1ccccc1`, the growth was 18.4% in experiment [1]; 43.2% in [2]; -27.1% (active) in experiment [3]; -82.6% (active) in experiment [4]; -18.1% (active) in experiment [5]; 3.7% (active) in [6]. The growth in experiment [7] is -54.1% (active); in experiment [8], 9.65% (active); in experiment [9], 6.14% (active); in experiment [10], 15.3%.
As for `CN(C)c1ccc(/C=C/C(=O)c2ccc(Nc3nc(Nc4ccc(F)cc4)nc(Nc4ccc(Cl)cc4)n3)cc2)cc1`, the growth is 52.6% in experiment [1]; 67.2% in [2]; 101% in [3]; 59.2% in experiment [4]; 97.9% in experiment [5]; 75.3% in [6]. Besides, the growth in experiment [7] is 70.9%; in experiment [8], 83.4%; in experiment [9], 4.13% (active); in experiment [10] it was -3.06% (active).
Regarding `Cc1ccc(-c2nc(C(Cl)Cl)nc3cc(C)nn23)cc1`, the growth was 65.5% in [1]; 5.75% (active) in experiment [2]; 40.5% in experiment [3]; 51.3% in experiment [4]; 29% in [5]; -45% (active) in experiment [6]. For the same molecule, the growth is -14.2% (active) in experiment [7], -2.75% (active) in experiment [8], 32.5% in experiment [9] and 16.7% in experiment [10].
For `COc1ccc(-c2nnc(SCC(=O)Nc3ccc(/C(C)=N\O)cc3)n2-c2ccccc2)cc1OC`, the growth was 57.6% in experiment [1]; 71.1% in experiment [2]; 71.8% in experiment [3]; 104% in experiment [4]; 41.1% in [5]; 75.5% in experiment [6]. Further, the growth is 87.4% in [7], 91.8% in experiment [8], 98.5% in [9] and 91.7% in experiment [10].
Consider `C#CCn1cnc2c(Nc3cccc(NC(=O)CCl)c3)ncnc21`, for which the growth is 46% in experiment [1]; 45.3% in [2]; 31.2% in [3]; 46.7% in [4]; 76.9% in [5]; 23.4% in experiment [6]. Further, the growth was 29.9% in [7], 78.7% in [8], 4.81% (active) in experiment [9] and 4.44% (active) in [10].

Source of the values: PubChem BioAssay (NCI).
